Data reported in PubChem BioAssay (EPA / NIEHS).
Records with an inconclusive call do not appear. The source made the active and inactive calls. The calls were made as follows, unless noted: active = hit-call score of the fitted dose curve at least 0.9, where 1 is the maximum; inactive = score below 0.9.

Key:
[1] = target: Oxysterols receptor LXR-alpha (Homo sapiens) (UniProt Q13133); test: ATG_LXRa_TRANS: Attagene TRANS-FACTORIAL HepG2 Assay for human Liver X Receptor alpha (LXRa) (AID 2282980; active = hit-call score of the fitted dose curve at least 0.9, where 1 is the maximum); conditions: HepG2 Attagene TRANS reporter, LXRa transactivation
Method in brief: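 HepG2 cells were transiently transfected with multiplexed reporter units driven by chimeric LXRa–GAL4 fusion proteins, then dosed for 24 h. Reporter mRNA was quantified by RT-PCR, fluorescent labelling and capillary electrophoresis; gain of signal fitted against DMSO baseline.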

[2] = target: Oxysterols receptor LXR-beta (Homo sapiens) (UniProt P55055); test: ATG_LXRb_TRANS: Attagene TRANS-FACTORIAL HepG2 Assay for human Liver X Receptor beta (LXRb) (AID 2282981; active = hit-call score of the fitted dose curve at least 0.9, where 1 is the maximum); conditions: HepG2 Attagene TRANS GAL4-LXRb reporter, mRNA
Method in brief: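 Measures induction of a Gal4-driven reporter transcript in HepG2 cells expressing an exogenous LXRb-Gal4 fusion. Cells are exposed to compound for 24 h before RNA isolation and RT-PCR with capillary electrophoresis detection.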

[3] = target: Hepatocyte nuclear factor 4-alpha (Homo sapiens) (UniProt P41235); test: ATG_HNF4a_TRANS: Attagene TRANS-FACTORIAL HepG2 Assay for human Hepatocyte Nuclear Factor 4 alpha (HNF4a) (AID 2282982; active = hit-call score of the fitted dose curve at least 0.9, where 1 is the maximum); conditions: HepG2 HNF4a transactivation reporter, mRNA readout
Method in brief: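 In this trans-factorial format, a chimeric HNF4a-GAL4 fusion drives a GAL4-UAS reporter in transfected HepG2 liver cells. After 24 h treatment, reporter mRNA induction is measured by RT-PCR with capillary electrophoresis, relative to DMSO.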

[4] = ATG_M_06_TRANS: Attagene TRANS-FACTORIAL HepG2 Assay for M06 Transcription Factor (Internal Marker) (AID 2282983; active = hit-call score of the fitted dose curve at least 0.9, where 1 is the maximum); conditions: HepG2 Attagene TRANS M06 internal marker reporter
Method in brief: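 In this multiplexed HepG2 system, compounds are incubated 24 h with cells carrying GAL4-UAS reporter units. Reporter RNA is amplified and resolved by capillary electrophoresis, and induction is scored against DMSO.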

[5] = target: Nuclear receptor subfamily 4 group A member 2 (Homo sapiens) (UniProt P43354); test: ATG_NURR1_TRANS: Attagene TRANS-FACTORIAL HepG2 Assay for human Nuclear Receptor Related Protein 1 (NURR1) (AID 2282985; active = hit-call score of the fitted dose curve at least 0.9, where 1 is the maximum); conditions: HepG2 Attagene TRANS reporter, mRNA readout
Method in brief: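 Chimeric NR-Gal4 fusion activity measured in HepG2 after 24 h treatment. Reporter transcripts detected by RT-PCR and capillary electrophoresis fluorescence; positive-direction curve fitting against DMSO.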

[6] = target: Transcriptional activator Myb (Homo sapiens) (UniProt P10242); test: ATG_Myb_CIS: Attagene CIS-FACTORIAL HepG2 Assay for human Myeloblastosis (Myb) Proto-Oncogene Transcription Factor (AID 2282986); conditions: HepG2 Attagene CIS-FACTORIAL Myb reporter transcription; actives raise or lower the signal
Method in brief: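 Transiently transfected HepG2 cells, treated 24 h. Reporter mRNA quantified by RT-PCR/capillary electrophoresis; bidirectional fit relative to DMSO.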

[7] = target: Nuclear respiratory factor 1 (Homo sapiens) (UniProt Q16656); test: ATG_NRF1_CIS: Attagene CIS-FACTORIAL HepG2 Assay for human Nuclear Respiratory Factor 1 (NRF1) Orphan Gene (AID 2282987); conditions: HepG2 NRF1 cis-element reporter, Attagene multiplex; actives raise or lower the signal
Method in brief: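 Cells (HepG2, transient MRTU transfection) are exposed to compound for 24 h, then RNA isolated and reporter mRNA amplified and fluorescently labelled. Fragments are separated by capillary electrophoresis; signal change is fitted bidirectionally relative to DMSO.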

[8] = target: Myc proto-oncogene protein (Homo sapiens) (UniProt P01106); test: ATG_Myc_CIS: Attagene CIS-FACTORIAL HepG2 Assay for human Myelocytomatosis (Myc) Proto-Oncogene Transcription Factor (AID 2282990); conditions: HepG2, Attagene cis-reporter transcription factor activity; actives raise or lower the signal
Method in brief: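 HepG2 cells transiently transfected with multiple cis-promoter-driven reporter transcription units, so endogenous TF activity is read. After 24 h compound exposure, reporter mRNA was quantified by RT-PCR, 6-FAM labelling, HpaI digestion and capillary electrophoresis; bidirectional fit versus DMSO.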

[9] = ATG_NRF2_ARE_CIS: Attagene CIS-FACTORIAL HepG2 Assay for human Nuclear Factor Erythroid 2 Related Factor 2 (NFR2) response to Antioxidant Response Elements (ARE) (AID 2282992); conditions: HepG2 Attagene ARE/NRF2 reporter, transcription factor activity; actives raise or lower the signal;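 as to AC50: reporter mRNA level measured by RT-PCR and capillary electrophoresis fluorescence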
Method in brief: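 Fluorescence intensity of reporter-specific cDNA fragments, separated by capillary electrophoresis, reflects mRNA induction in transfected HepG2 cells at 24 h. Activity is fitted bidirectionally, DMSO serving as baseline.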

[10] = ATG_Oct_MLP_CIS: Attagene CIS-FACTORIAL HepG2 Assay for human Octamer-Binding Transcription Factor (Oct) (AID 2282993); conditions: HepG2 Attagene cis-factorial Oct reporter, mRNA; actives raise or lower the signal
Method in brief: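 Using HepG2 cells bearing transfected cis-reporter constructs, mRNA induction was read after 24 h by fluorescent RT-PCR and capillary electrophoresis, with DMSO defining baseline for gain- or loss-of-signal fits.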

[11] = target: Cellular tumor antigen p53 (Homo sapiens) (UniProt P04637); test: ATG_p53_CIS: Attagene CIS-FACTORIAL HepG2 Assay for human p53 Transcription Factor (AID 2282994); conditions: HepG2 p53 cis-element reporter, Attagene mRNA; actives raise or lower the signal
Method in brief: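 Transiently transfected HepG2 (multiple cis reporter transcription units); exposure 24 h; reporter RNA via RT-PCR, 6-FAM extension, 2 h HpaI digest at 37 C, CE detection; DMSO baseline.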

[12] = ATG_NFI_CIS: Attagene CIS-FACTORIAL HepG2 Assay for human Nuclear Factor I (NFI) (AID 2282989); conditions: HepG2 cis-regulatory reporter, NFI response element transcription; actives raise or lower the signal
Method in brief: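 Transfected HepG2 liver cells, exposed 24 h, supplied total RNA for oligo(dT) reverse transcription and reporter-specific PCR. Labelled, HpaI-cut fragments were sized by capillary electrophoresis; DMSO set the baseline for bidirectional fitting.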

[13] = ATG_NF_kB_CIS: Attagene CIS-FACTORIAL HepG2 Assay for human Nuclear Factor Kappa B (NF-kB) (AID 2282991); conditions: HepG2 Attagene cis-factorial NF-kB reporter mRNA; actives raise or lower the signal
Method in brief: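 Measures mRNA induction of an NF-kB-responsive cis-element reporter in HepG2 cells transfected with multiple reporter units, sampled 24 h post-dosing; quantified by fluorescence after RT-PCR and capillary electrophoresis, fitted for activation or inhibition against DMSO.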

[14] = ATG_M_32_TRANS: Attagene TRANS-FACTORIAL HepG2 Assay for M32 Transcription Factor (Internal Marker) (AID 2282984; active = hit-call score of the fitted dose curve at least 0.9, where 1 is the maximum;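 also: transcript level of a background control reporter unit measured by RT-PCR and capillary electrophoresis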); conditions: HepG2 Attagene TRANS M32 internal marker reporter
Method in brief: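 After 24 h dosing of transfected HepG2 cells, total RNA was reverse-transcribed, reporter sequences PCR-amplified, 6-FAM labelled by primer extension and HpaI-digested before capillary electrophoresis. Signal increase over DMSO was fitted.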

[15] = BSK_3C_TissueFactor: BioMAP Diversity Plus: 3C Assay for Tissue Factor Biomarker Activity (AID 2282997); conditions: BioMAP 3C HUVEC, tissue factor biomarker readout; actives raise or lower the signal
Method in brief: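 Readout: Tissue Factor ELISA. Cells: human primary umbilical vein endothelium. Time: 24 h after dosing. Analysis: bidirectional fit, DMSO baseline.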

[16] = BSK_3C_uPAR: BioMAP Diversity Plus: 3C Assay for Urokinase-type plasminogen activator receptor (uPAR) Biomarker Activity (AID 2282998); conditions: BioMAP 3C HUVEC, uPAR biomarker ELISA; actives raise or lower the signal
Method in brief: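 In this endothelial cell-based assay, human umbilical vein primary cells were treated with chemicals and harvested at 24 h. uPAR was quantified using ELISA, with gains or losses fitted relative to DMSO controls.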

[17] = BSK_3C_VCAM1: BioMAP Diversity Plus: 3C Assay for Vascular cell adhesion molecule 1 (VCAM1) Biomarker Activity (AID 2282999); conditions: BioMAP 3C HUVEC, VCAM1 ELISA, cytokine-stimulated; actives raise or lower the signal
Method in brief: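 Vascular primary endothelium (human umbilical vein) was exposed to chemicals and assayed 24 h later. VCAM-1 levels came from ELISA, with DMSO serving as baseline for bidirectional fitting.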

Measured: AC50

Sequence of Oxysterols receptor LXR-alpha (Homo sapiens) (Q13133 whole entry, looked up, the tested form may be a part): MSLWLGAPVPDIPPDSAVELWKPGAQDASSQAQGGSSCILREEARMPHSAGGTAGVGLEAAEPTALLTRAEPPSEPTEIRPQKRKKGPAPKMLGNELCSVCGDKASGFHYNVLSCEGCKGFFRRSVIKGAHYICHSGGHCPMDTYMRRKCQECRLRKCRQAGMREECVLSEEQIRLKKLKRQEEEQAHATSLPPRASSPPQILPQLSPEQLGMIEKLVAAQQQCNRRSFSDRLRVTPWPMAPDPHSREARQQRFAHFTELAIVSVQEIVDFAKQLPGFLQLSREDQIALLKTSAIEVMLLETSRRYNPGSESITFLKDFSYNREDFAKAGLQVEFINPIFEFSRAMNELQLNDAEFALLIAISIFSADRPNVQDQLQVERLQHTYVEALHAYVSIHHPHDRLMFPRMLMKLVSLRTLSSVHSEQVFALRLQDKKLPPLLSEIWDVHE
Sequence of Hepatocyte nuclear factor 4-alpha (Homo sapiens) (P41235 whole entry, looked up, the tested form may be a part): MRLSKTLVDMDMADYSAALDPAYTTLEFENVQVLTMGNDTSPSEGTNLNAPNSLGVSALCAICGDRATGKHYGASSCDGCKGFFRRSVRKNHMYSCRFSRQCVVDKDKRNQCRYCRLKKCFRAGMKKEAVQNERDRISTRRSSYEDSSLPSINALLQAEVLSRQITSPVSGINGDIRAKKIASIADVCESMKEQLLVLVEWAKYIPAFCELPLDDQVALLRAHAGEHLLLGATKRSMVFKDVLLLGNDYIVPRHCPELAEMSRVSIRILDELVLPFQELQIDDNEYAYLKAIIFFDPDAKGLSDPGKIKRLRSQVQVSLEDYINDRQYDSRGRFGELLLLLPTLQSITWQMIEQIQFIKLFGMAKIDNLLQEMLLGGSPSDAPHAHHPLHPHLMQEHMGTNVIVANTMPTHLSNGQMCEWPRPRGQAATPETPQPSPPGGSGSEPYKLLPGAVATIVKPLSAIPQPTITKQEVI
Sequence of Transcriptional activator Myb (Homo sapiens) (P10242 whole entry, looked up): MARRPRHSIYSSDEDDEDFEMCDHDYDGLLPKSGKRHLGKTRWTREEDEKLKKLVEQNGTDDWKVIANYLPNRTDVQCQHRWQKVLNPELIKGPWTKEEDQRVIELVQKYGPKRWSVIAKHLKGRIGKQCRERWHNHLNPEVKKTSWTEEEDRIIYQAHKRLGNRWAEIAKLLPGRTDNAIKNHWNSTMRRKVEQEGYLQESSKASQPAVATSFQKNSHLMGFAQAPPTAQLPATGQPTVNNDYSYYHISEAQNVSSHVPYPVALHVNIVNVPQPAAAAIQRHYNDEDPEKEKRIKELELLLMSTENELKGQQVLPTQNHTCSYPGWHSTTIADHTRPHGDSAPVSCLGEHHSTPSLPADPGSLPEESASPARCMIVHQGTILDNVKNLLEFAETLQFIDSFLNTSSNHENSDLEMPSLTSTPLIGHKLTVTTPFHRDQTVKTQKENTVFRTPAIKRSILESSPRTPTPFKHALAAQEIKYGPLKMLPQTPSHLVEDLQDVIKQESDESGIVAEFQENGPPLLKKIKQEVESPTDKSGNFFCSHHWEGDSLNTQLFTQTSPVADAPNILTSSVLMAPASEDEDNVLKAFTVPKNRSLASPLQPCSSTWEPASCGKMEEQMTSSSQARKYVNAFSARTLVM
Sequence of Oxysterols receptor LXR-beta (Homo sapiens) (P55055 whole entry, looked up, the tested form may be a part): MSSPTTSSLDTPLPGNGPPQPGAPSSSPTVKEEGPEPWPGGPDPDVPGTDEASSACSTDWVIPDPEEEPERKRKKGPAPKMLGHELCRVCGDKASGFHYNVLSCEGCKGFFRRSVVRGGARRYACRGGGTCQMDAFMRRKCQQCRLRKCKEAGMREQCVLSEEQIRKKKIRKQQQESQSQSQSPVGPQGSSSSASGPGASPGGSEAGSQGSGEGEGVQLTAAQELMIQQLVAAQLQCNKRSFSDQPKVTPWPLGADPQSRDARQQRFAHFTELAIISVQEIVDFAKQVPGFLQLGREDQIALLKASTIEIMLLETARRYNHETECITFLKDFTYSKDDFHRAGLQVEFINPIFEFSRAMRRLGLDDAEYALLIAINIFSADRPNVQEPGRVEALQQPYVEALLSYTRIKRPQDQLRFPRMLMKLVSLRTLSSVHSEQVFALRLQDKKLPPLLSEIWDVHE
Sequence of Myc proto-oncogene protein (Homo sapiens) (P01106 whole entry, looked up): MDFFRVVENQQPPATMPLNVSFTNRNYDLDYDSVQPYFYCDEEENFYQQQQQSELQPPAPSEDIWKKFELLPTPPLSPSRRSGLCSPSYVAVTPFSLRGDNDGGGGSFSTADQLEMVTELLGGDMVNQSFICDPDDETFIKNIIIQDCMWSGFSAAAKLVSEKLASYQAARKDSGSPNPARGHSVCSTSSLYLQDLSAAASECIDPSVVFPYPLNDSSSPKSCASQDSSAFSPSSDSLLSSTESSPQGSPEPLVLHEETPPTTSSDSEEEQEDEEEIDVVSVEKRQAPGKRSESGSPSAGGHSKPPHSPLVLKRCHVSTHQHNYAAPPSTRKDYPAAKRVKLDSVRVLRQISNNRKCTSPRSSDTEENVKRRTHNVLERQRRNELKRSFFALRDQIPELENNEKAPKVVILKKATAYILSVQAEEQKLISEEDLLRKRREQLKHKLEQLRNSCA
Sequence of Nuclear receptor subfamily 4 group A member 2 (Homo sapiens) (P43354 whole entry, looked up, the tested form may be a part): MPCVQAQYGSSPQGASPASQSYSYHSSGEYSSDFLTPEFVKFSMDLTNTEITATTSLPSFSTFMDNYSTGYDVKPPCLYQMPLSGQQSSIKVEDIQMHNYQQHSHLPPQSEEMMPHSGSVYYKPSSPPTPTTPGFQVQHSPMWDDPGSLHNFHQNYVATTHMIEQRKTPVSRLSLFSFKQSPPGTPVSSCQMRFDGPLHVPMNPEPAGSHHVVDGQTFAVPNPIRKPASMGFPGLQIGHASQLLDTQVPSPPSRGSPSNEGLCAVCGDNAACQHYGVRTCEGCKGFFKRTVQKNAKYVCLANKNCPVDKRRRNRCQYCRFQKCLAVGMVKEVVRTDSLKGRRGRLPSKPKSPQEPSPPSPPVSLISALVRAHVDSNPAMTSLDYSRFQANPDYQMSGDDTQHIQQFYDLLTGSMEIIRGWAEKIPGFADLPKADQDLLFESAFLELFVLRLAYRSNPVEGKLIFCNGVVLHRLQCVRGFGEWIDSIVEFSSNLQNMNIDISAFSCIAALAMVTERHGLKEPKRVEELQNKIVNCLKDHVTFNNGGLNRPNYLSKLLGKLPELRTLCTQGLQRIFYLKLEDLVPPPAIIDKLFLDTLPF
Sequence of Cellular tumor antigen p53 (Homo sapiens) (P04637 whole entry, looked up): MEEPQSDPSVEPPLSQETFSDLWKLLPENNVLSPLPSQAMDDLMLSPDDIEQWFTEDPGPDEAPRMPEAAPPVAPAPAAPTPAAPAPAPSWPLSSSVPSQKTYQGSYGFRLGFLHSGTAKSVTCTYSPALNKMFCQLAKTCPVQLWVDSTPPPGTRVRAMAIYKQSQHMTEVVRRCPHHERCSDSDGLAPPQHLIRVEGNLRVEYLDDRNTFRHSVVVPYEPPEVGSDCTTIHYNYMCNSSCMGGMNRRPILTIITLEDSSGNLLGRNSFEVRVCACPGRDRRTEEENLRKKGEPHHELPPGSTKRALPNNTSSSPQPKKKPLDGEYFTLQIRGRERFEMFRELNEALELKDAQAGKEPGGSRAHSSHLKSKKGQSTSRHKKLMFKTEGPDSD
Sequence of Nuclear respiratory factor 1 (Homo sapiens) (Q16656 whole entry, looked up, the tested form may be a part): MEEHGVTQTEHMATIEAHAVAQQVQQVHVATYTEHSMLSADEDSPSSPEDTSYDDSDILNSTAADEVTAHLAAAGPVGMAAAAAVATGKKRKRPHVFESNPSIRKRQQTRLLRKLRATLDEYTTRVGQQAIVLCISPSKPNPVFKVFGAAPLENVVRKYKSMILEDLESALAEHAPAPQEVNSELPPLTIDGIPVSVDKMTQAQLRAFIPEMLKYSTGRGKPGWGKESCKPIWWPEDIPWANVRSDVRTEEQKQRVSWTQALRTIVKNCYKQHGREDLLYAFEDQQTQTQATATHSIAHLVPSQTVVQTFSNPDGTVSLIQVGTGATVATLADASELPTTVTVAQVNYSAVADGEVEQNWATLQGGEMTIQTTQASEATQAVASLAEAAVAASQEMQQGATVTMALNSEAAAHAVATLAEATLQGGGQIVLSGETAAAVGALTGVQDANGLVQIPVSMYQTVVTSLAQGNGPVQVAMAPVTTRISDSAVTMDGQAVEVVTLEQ

O=c1cc(-c2ccc(O)cc2)oc2cc(O)cc(O)c12
active: [10] 26.5 µM
inactive: [1] | [2] | [3] | [4] | [5] | [6] | [7] | [8] | [9] | [11]

CC1=CC[C@@H](C(C)(C)O)CC1
active: [9] 40.6 µM
inactive: [1] | [2] | [3] | [4] | [6] | [7] | [12] | [8] | [13] | [10] | [11]

COC(=O)c1ccc(C(=O)OC)cc1
inactive: [1] | [3] | [4] | [14] | [5] | [6] | [12] | [8] | [13] | [9] | [10] | [11] | [15] | [16] | [17]

CCCCOCC(C)OCC(C)O (stereo unspecified)
inactive: [1] | [2] | [3] | [14] | [7] | [12] | [8] | [13] | [9] | [10]

CCCCCCCCCCCCCC(=O)OCC
inactive: [1] | [2] | [4] | [14] | [5] | [6] | [7] | [12] | [8] | [9] | [10] | [11]

COc1ccccc1NC(=O)CC(C)=O
inactive: [1] | [2] | [3] | [14] | [5] | [7] | [12] | [8] | [13] | [9] | [10] | [11] | [15] | [16] | [17]

O=S1(=O)CC=CC1
inactive: [1] | [3] | [6] | [12] | [8] | [13] | [9] | [10] | [11]

NC(=O)NC(N)=O
inactive: [1] | [2] | [3] | [4] | [14] | [5] | [6] | [7] | [12] | [8] | [9] | [10] | [11]

CCC(C)COC(=O)CC(C)C (stereo unspecified)
inactive: [1] | [2] | [14] | [6] | [7] | [12] | [8] | [13] | [9] | [10] | [11]

CCCCCC#CC(=O)OC
active: [13] 23.1 µM | [9] 23.9 µM
inactive: [1] | [4] | [14] | [6] | [7] | [12] | [8] | [10] | [11]

CC(C)=CCCC(C)=CC(=O)O
inactive: [1] | [2] | [4] | [6] | [7] | [12] | [8] | [9] | [10] | [11]

Nc1ccn([C@H]2CC[C@@H](CO)O2)c(=O)n1
inactive: [1] | [3] | [4] | [7] | [12] | [8] | [13] | [9] | [11]

C=C(C)CCCC(C)CCO (stereo unspecified)
inactive: [1] | [2] | [4] | [14] | [5] | [8] | [13] | [11]
active: [9] 59.7 µM

O=S(=O)(O)CCCN1CCOCC1
inactive: [1] | [3] | [4] | [5] | [6] | [7] | [12] | [8] | [9] | [10] | [11]

CC(=O)CCc1ccc(O)cc1
inactive: [1] | [2] | [4] | [14] | [6] | [7] | [8] | [9] | [10] | [11]

CC(C)=CC(=O)O
inactive: [1] | [3] | [4] | [14] | [5] | [6] | [12] | [8] | [9] | [10] | [11]

C=CCCCCCCCCC(=O)OCC
inactive: [1] | [4] | [14] | [5] | [6] | [7] | [12] | [8] | [10] | [11]
active: [9] 61.7 µM

CN(C)C
inactive: [1] | [2] | [14] | [6] | [7] | [12] | [8] | [9] | [10] | [11]

CCCCCCCCOC(C)=O
inactive: [1] | [2] | [3] | [4] | [5] | [7] | [8] | [13] | [9] | [11]

C=C(C)C(=O)OCCC[Si](OC)(OC)OC
inactive: [1] | [2] | [3] | [14] | [6] | [7] | [12] | [8] | [13] | [9] | [10] | [11]

CNC(=C[N+](=O)[O-])NCCSCc1ccc(CN(C)C)o1
inactive: [1] | [2] | [4] | [14] | [5] | [6] | [7] | [12] | [8] | [13] | [9] | [10] | [11]

CC(C)C(=O)c1ccccc1
inactive: [1] | [3] | [4] | [14] | [7] | [8] | [13] | [9] | [10] | [11]

CCCC(O)C(CC)CO (stereo unspecified)
inactive: [1] | [3] | [4] | [14] | [5] | [6] | [7] | [12] | [8] | [13] | [9] | [11]

CC(=O)OCC=C(C)CCC=C(C)CCC=C(C)C
active: [7] 154 µM | [12] 157 µM | [9] 49.5 µM
inactive: [1] | [2] | [4] | [5] | [6] | [8] | [13] | [10] | [15] | [16] | [17]
